Compound activity as filed in PubChem BioAssay.
NSD2 inh: inhibitors of human histone methyltransferase NSD2; O96028; NSD2 peptide methylation, AlphaScreen, 120 min; inhibition, % at 12.5 µM; actives 0.54% (n = 310,000)
Target sequence (O96028 whole entry, looked up): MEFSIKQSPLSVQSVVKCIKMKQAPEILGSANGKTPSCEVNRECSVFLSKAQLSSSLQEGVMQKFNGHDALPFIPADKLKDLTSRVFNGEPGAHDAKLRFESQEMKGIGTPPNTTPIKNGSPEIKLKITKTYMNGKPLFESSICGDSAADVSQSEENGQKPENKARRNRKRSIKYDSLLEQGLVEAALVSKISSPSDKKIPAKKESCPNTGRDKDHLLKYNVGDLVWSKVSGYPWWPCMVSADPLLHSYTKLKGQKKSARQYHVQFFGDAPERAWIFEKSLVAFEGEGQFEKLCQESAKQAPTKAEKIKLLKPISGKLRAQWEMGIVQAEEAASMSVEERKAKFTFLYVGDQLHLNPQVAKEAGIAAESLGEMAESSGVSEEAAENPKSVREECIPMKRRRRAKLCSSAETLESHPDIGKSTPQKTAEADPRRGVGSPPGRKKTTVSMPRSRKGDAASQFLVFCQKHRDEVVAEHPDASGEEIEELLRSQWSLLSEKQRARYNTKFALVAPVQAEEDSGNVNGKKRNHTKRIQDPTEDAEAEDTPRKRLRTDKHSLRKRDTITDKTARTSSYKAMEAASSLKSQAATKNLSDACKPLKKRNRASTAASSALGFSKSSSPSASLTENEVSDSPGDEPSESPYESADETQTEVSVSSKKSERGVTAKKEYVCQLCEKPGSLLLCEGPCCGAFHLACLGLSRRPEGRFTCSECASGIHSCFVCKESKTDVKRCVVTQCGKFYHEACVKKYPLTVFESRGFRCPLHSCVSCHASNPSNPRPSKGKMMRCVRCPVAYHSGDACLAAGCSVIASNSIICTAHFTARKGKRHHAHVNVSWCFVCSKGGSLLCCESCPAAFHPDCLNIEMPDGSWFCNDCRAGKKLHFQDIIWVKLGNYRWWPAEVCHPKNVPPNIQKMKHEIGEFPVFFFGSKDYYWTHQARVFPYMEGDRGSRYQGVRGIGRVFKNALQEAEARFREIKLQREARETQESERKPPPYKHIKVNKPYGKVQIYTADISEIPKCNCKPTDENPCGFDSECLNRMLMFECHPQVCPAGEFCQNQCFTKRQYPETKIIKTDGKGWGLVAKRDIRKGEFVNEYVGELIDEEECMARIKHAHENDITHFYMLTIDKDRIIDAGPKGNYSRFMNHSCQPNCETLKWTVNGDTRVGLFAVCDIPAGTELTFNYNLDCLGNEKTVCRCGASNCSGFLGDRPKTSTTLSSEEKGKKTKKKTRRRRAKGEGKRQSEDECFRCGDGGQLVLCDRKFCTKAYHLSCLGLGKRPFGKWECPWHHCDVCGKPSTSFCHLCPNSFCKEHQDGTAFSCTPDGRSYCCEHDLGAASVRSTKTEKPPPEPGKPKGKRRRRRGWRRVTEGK
INS-1E GSIS act: GLuc luminescence reporter in INS-1E cells, primary screen for activators of glucose-dependent secretion of insulin; INS-1E GLuc reporter insulin secretion, 2-3 h; activation, % at 16.6 µM; actives 0.61% (n = 370,000); AID 743287;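 active = lowest replicate activation of at least 40%, so every replicate reaches that level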;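 also: 0% = median of neutral control wells and 100% = median of IBMX positive control wells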
Dyrk1A ADPGlo: blocks rat Dyrk1A kinase activity; inhibition, % at 12.5 µM; ADP-Glo luminescence, NFATc1 peptide; Q63470; actives 0.43% (n = 310,000);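 also: plate controls were vehicle with enzyme for no effect and no enzyme for full effect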
Wnt bcat act: activators of Wnt/beta-catenin signaling; activation, % at 9.35 µM; Wnt/beta-catenin reporter cell assay, activator, plate reader; actives 1.2% (n = 300,000); in the data active = activation above about 30%, passing the limit was not always enough; inconclusive = no clear call, values can overlap the other calls;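 also: 0% = neutral control wells and 100% = positive control wells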
miR-122 sensor: inhibitors of miR-122 in Huh7 cells; Huh7 miR-122 Renilla luciferase sensor, 48 h; neutral wells = 0, positive control = 100; activation (reporter increase), % at 12.5 µM; actives 0.3% (n = 340,000); AID 602342;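 active = mean replicate activation score at least 90 and every replicate individually at or above 90; inconclusive = only one of the two criteria met; inactive = neither criterion met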;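 also: higher luciferase means less miR-122 activity so hits act as miR-122 inhibitors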
MITF act: increases MITF-driven TRPM1 promoter luciferase signal; SK-MEL-5 TRPM1-promoter luciferase, 24 h; % of positive control, neutral wells = 0; actives 0.75% (n = 300,000); AID 588334; activation, % at 12.5 µM;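 active = mean activation of at least 80% with every replicate also reaching 80%; inconclusive = mean reaches 80% but some replicate falls short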;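 also: 0% = neutral control wells and 100% = parthenolide positive control wells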
Starred values were filed as active, the others as inactive; ? = inconclusive; . = no result shown; ! = a repeat was not active; [ ] = another dose, or the depositor's remark. A selection: hits, their analogues and other compounds. The true share with any hit is near 2.4%. Rule as the data show it, unless noted: active = inhibition above about 50%; inactive = the rest.

SMILES	NSD2 inh	INS-1E GSIS act	Dyrk1A ADPGlo	Wnt bcat act	miR-122 sensor	MITF act
O=C(CN1CCCC1)Nc1nnc(-c2cccs2)s1	.	-2.9	-0.9	2.1	.	-5.8
C#CC(=O)CC1(CN(Cc2ccccc2)C(=O)OC(C)(C)C)CCCCC1	.	53.9*	-5.4	7.8	2.3	-5.5
CC(CCc1ccccc1)NC(=O)c1ccccc1Cl (centres undefined)	-0.6	2.8	0.4	0.2	3.6	-1.3
C[C@@H]1CN([C@H](C)CO)C(=O)c2cc(NS(=O)(=O)c3ccc(F)cc3)ccc2O[C@@H](C)CCCCO[C@@H]1CN(C)Cc1ccc(C(=O)O)cc1	.	-3.0	.	.	6.2[16.7 µM]	.
C[C@@H]1CN([C@H](C)CO)C(=O)c2cc(N(C)C)ccc2O[C@@H](C)CCCCO[C@H]1CN(C)Cc1ccncc1	.	16.1	.	.	6.4[16.7 µM]	.
C[C@@H]1CN([C@@H](C)CO)C(=O)c2cc(NC(=O)Cc3cn(C)c4ccccc34)ccc2O[C@@H]1CN(C)S(=O)(=O)c1ccc(Cl)cc1	.	-3.3	.	.	44.5[16.7 µM]	.
CCC(=O)N1CC2(C1)CN(Cc1cccc(Cl)c1)[C@@H](CO)c1[nH]c3cc(OC)ccc3c12	.	7.9	.	.	.	.
CS/C(Nc1cc(Cl)ccc1Cl)=C(/C#N)C(=O)c1ccco1	4.0	.	5.2	37.2*	7.2	.
Cc1ccccc1Nc1nnc(SCC(=O)NC(=O)Nc2ccc3c(c2)OCCO3)s1	0.1	.	.	.	.	.
Cc1ccc(N2C(=O)CC(N3CCN(c4ccc(F)cc4)CC3)C2=O)c(C)c1 (centres undefined)	-1.0	-13.5	-1.8	-3.2	.	-7.5
COc1ccnc(N2CCN(c3ccc(Cl)cc3)CC2)c1C#N	-0.7	-25.2	-3.7	2.8	-1.7	9.8
CCCNC(=O)Nc1cccc(C(=O)OC)c1	-2.0	-2.0	2.9	34.5*	.	5.0
O=C(c1cc(-c2cccc(Cl)c2)on1)N1CCOCC1	-2.6	13.7	-2.7	-0.6	.	100.5*
CC(C)c1ccc(S(=O)(=O)/N=C2\C=C(NS(=O)(=O)c3ccccc3)C(=O)c3ccccc32)cc1	112.1*	-8.0	-2.6	1.8	56.7	-22.7
O=c1[nH]c(=S)[nH]c2c1C(c1ccc(Cl)c(Cl)c1)OC(CCc1ccccc1)C2 (centres undefined)	.	-23.5	.	-2.3	.	.
O=C(Nc1ccc(NC(=O)c2cccs2)cc1)c1cccs1	-2.1	-1.3	-7.1	6.4	-4.2	?
CC1(C(=O)NCC2CCCCC2)CCN1C(=O)Cc1ccc(-c2ccccc2)cc1 (centres undefined)	-1.7	-29.4	.	-2.4	8.9	.
NCCN1C(=O)S/C(=C\c2ccc3c(c2)OCO3)C1=O	-0.9	-3.2	2.2	0.3	.	-72.8
CCC(=O)N1[C@H](CO)[C@H]2c3ccccc3N(C(=O)c3cccc(OC)c3)C[C@H]21	.	3.4	.	.	4.5[16.7 µM]	.
COc1ccc(NC(=O)Nc2ccc3c(c2)C(=O)N([C@H](C)CO)C[C@@H](C)[C@@H](CN(C)S(=O)(=O)c2ccc(OC)cc2)O3)cc1	.	-13.9	.	.	101.4*[16.7 µM]	.
Cc1cc(C)c(C)c(S(=O)(=O)N2CCN(CC(=O)Nc3ccc([N+](=O)[O-])cc3)CC2)c1C	-0.2	122.4*	-9.1	.	.	-11.0
Cc1cc(C)n2nc(SCN3C(=O)c4ccccc4C3=O)nc2n1	5.8	10.3	1.5	-4.4	-2.2	84.1*
O=C(Nc1ccc(F)cc1F)c1csc(-c2cccs2)n1	-5.5	13.4	.	34.5*	.	45.5
CCc1ccc(Nc2ncc3c(n2)CC(C)CC3=O)cc1 (centres undefined)	13.1	3.3	-0.8	17.4	-3.2	106.7*
CCC(=O)N1[C@H](CO)[C@@H](c2ccccc2)C12CN(CCC(F)(F)F)C2	.	14.5	.	.	.	.
SMILES	NSD2 inh	INS-1E GSIS act	Dyrk1A ADPGlo	Wnt bcat act	miR-122 sensor	MITF act
CC(C)CN(C(=O)COC(=O)/C=C/c1cccs1)c1c(N)n(Cc2ccccc2)c(=O)[nH]c1=O	.	43.7*	7.9	-5.7	.	-7.8
O=C1NC(c2ccc(Br)cc2)=N/C1=C/c1ccco1	-2.4	29.6	-5.1	.	-1.9	97.1*
CC1Sc2ccc(C(=O)OCc3ccccc3Cl)cc2NC1=O (centres undefined)	3.3	16.5	-1.5	?	-2.6	186.1*
Cc1ccccc1NC(=O)c1nnn(-c2ccc3c(c2)OCCO3)c1N	1.1	1.2	-2.1	36.5*	-2.4	86.5*
CC(=O)Nc1ccc2c(c1)C(=O)N(C)C[C@@H](C)[C@H](CN(C)C(C)=O)O2	.	-4.4	.	.	.	.
O=C(OCc1ccccc1Cl)c1ccccc1C(=O)c1ccccc1	-6.2	.	11.6	.	136.9*	16.5
CC(C)C#Cc1cnc2c(c1)C(=O)N([C@@H](C)CO)C[C@H](C)[C@H](CN(C)C(=O)c1cnccn1)O2	.	21.4	.	.	9.8[16.7 µM]	.
Cc1ccc(/C=N/c2sc3c(c2C#N)CCC3)s1	2.1	.	6.1	5.3	7.0	92.3*
Cc1cccc(C(=O)N=c2sccn2C)c1[N+](=O)[O-]	6.7	16.3	-1.5	6.3	.	100.4*
CC(C)(C)OC(=O)N1CCC(C(=O)Nc2ccc(C(=O)N3CCCC3)cc2)CC1	.	6.2	.	0.1	-2.4	-4.9
COC(=O)c1sccc1NC(=S)Nc1ccc(F)cc1	-2.5	-4.5	-2.2	.	147.2*	-4.8
COc1ccc(NC(=O)Nc2ccc3c(c2)C(=O)N([C@H](C)CO)C[C@H](C)[C@H](CN(C)Cc2ccncc2)O3)cc1	.	5.2	.	.	-6.2[16.7 µM]	.
C[C@@H]1CCCCO[C@@H](CN(C)Cc2ccc(C(F)(F)F)cc2)[C@H](C)CN([C@@H](C)CO)C(=O)c2cc(NC(=O)Nc3ccc4c(c3)OCO4)ccc2O1	.	16.2	.	.	-3.8[16.7 µM]	.
Cc1ccccc1S(=O)(=O)/N=C(/Nc1nc2ccccc2s1)c1ccccc1	-0.6	-11.4	-0.2	53.0*	.	98.2*
O=C(O)CCSC(=S)N1CCOCC1	-0.9	21.6	-3.4	1.3	-16.8	-16.5
CC(=O)Nc1ccc(NS(=O)(=O)c2ccc3ccccc3c2)cc1	0.1	.	-2.7	-0.9	105.5*	.
CC1(C(=O)NCC2CCCCC2)CCN1CCc1ccccc1 (centres undefined)	-2.4	80.1*	.	-1.5	.	.
CCOC(=O)c1sc(=NC(=O)c2ccccc2)n(C)c1C	-8.9	0.6	-6.7	43.6*	4.3	67.9
CCc1ccc(NC(=O)CCCOc2cc(=O)n(C)c3ccccc23)cc1	.	22.8	.	-2.5	-2.6	.
Cc1ccc(S(=O)(=O)N2CC[C@@H]3[C@H]2c2cc(C#Cc4cccc(F)c4)ccc2N[C@@H]3CO)cc1	.	-29.0	.	.	-5.7[16.7 µM]	.
O=C(COC(=O)c1c(F)cccc1Cl)NC1CCCCC1	-0.2	19.6	15.5	16.5	-2.6	85.2*
CCc1cc(C(=O)Nc2ccc(C)cc2Br)cs1	-0.4	.	2.8	69.8*	.	.
